Assay outcomes (PubChem)
HCV inhibitor: qHTS Assay for Inhibitors of Hepatitis C Virus (HCV); Huh7.5.1 HCVcc-Cre infection, luciferase reporter, 44 h; Potency, µM (series often up to 41.8 µM), actives largely listed as inhibitors; hit rate 3.4% among 340,000; AID 651820, 2012
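Seed cells (1,000/well) for 4 h; treat with compound and infect with HCVcc-Cre, moi about 0.5. Incubate 44 h, then detect luciferase activity.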
Pf growth 48h: Primary qHTS for delayed death inhibitors of the malarial parasite plastid, 48 hour incubation. hit rate 5.9% among 310,000. Potency, µM (top dose mostly 28.7 µM), hits mostly inhibitors. P. falciparum luciferase growth in erythrocytes, 48 h
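Erythrocytes infected with P. falciparum carrying an integrated firefly luciferase reporter (2% hematocrit, 0.1% parasitemia final) were exposed to compounds in RPMI 1640 with 0.5% Albumax at 37 C, 5% CO2. Growth inhibition was scored as reduced luminescence.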
CHX counter: Cycloheximide Counterscreen for Small Molecule Inhibitors of Shiga Toxin. cell reporter, cycloheximide protein synthesis inhibition counterscreen. hit rate 12% among 300,000. max response, %; in the data active = max response mostly above about 13%, no sharp cut-off; inactive = mostly below about 14%; also: read at 38.3 µM for the half of the compounds with a filed dose
AMA1 RON2 block: qHTS for Inhibitors of AMA1-RON; Towards Development of Antimalarial Drug Lead: Primary Screen; hit rate 0.2% among 360,000; AlphaScreen AMA1-biotinylated RON2 peptide binding; Plasmodium falciparum AMA1 (3D7) - RON2 peptide interaction; Potency, µM (doses to about 58.2 µM), actives largely listed as inhibitors; also: nearly all actives have a fitted effect of over 45% in size
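AMA1 (3D7) with his tag at 25 nM final met compounds first, then biotinylated RON2 peptide at 25 nM; detection used donor plus acceptor beads, 10 µg/mL apiece, read by AlphaScreen after 30 min at room temperature.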
Shiga inhibitor: A qHTS for Small Molecule Inhibitors of Shiga Toxin; hit rate 9.2% among 290,000; inhibition, % at 38.7 µM; Vero cells, Shiga toxin protein synthesis inhibition reporter; in the data active = inhibition mostly above about 28%, no sharp cut-off; inactive = mostly below about 43%
Pf growth 96h: Primary qHTS for delayed death inhibitors of the malarial parasite plastid, 96 hour incubation; P. falciparum luciferase reporter growth, 96 h; Potency, µM (series often up to 28.7 µM), most hits filed as inhibitors; hit rate 6.9% among 320,000
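Two parasite generations (96 h, 37 C, 5% CO2) of compound exposure in infected erythrocytes (0.05% parasitemia, 2% hematocrit). Luciferase-reporter P. falciparum; decreased luminescence indicates inhibited growth, aimed at apicoplast-acting delayed death.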
Of the large screens only hits and unclear results are named; the others gave an inactive call. Hits are enriched below; roughly 21% of the tested compounds scored in any of these assays. Unless noted, calls follow the shape of the dose curve; as a rule, active = well fitted curve in the direction sought with a large enough effect; inconclusive = small, poorly fitted or top-dose-only effect, or another doubt; inactive = no such curve, though single readings can be large; an effect the other way counts as inactive or inconclusive.

CC(C)OC(=O)c1c(N)n(Cc2ccco2)c2nc3ccccc3nc12	none
CC(=O)c1c(C)n(-c2cccc(Cl)c2)c2ccc(O)cc12	Pf growth 96h 2.62µM
COc1ccc(NS(=O)(=O)c2cccc(C(=O)N/N=C/c3c(F)c(F)c(F)c(F)c3F)c2)cc1	HCV inhibitor inconclusive (no result: Pf growth 48h, CHX counter, Shiga inhibitor, Pf growth 96h)
Cc1ccc(Nc2nc(C)cc(C)c2C#N)c(C)c1	none (no result: HCV inhibitor, Pf growth 48h, CHX counter, Shiga inhibitor, Pf growth 96h)
OC(CN1CCCCC1)Cn1c2ccccc2c2ccccc21 (configuration not stated)	Pf growth 48h inconclusive
CC1CCCN(C(=O)c2ccc3c(c2)OCO3)C1 (configuration not stated)	none
C/C(=N\NC(=O)c1ccoc1C)c1ccc(Br)s1	CHX counter 57.2, Shiga inhibitor 79.5
COCCN1C(=O)/C(=C/c2ccc(Oc3ccc([N+](=O)[O-])cn3)c(OC)c2)SC1=Nc1ccccc1	HCV inhibitor inconclusive, Pf growth 96h 1.47µM
COc1ccc(Nc2nc(N)nc(CN3CCC(Cc4ccccc4)CC3)n2)cc1	HCV inhibitor inconclusive, Pf growth 48h 5.9µM
O=c1oc2ccccc2c(Nc2ccc3ccccc3c2)c1[N+](=O)[O-]	HCV inhibitor inconclusive, Pf growth 48h inconclusive, CHX counter 22, Pf growth 96h inconclusive
Cc1sc(NC(=O)CSc2ncn(-c3ccccc3)n2)nc1-c1ccccc1	HCV inhibitor inconclusive, Pf growth 48h inconclusive, Pf growth 96h inconclusive
CC(C)c1cc(NCCN2CCOCC2)n2c(nc3ccccc32)c1C#N	none (no result: Pf growth 48h, CHX counter, Shiga inhibitor, Pf growth 96h)
COc1ccc(CN(C)C(=S)Nc2ccc(Cl)cc2)cc1	none
Cc1ccc(Nc2nc(-c3ccc(O)c(O)c3)cs2)nc1	HCV inhibitor inconclusive, Pf growth 48h inconclusive, CHX counter 61.8, Shiga inhibitor 112.9, Pf growth 96h inconclusive
CCn1c(SCC(=O)NNC(=O)c2ccc(OC)cc2)nnc1-c1cccnc1	none
Cc1ccc(C(=O)Nc2cc([N+](=O)[O-])ccc2F)s1	Shiga inhibitor active
CC(C)CCNC(=O)/C=C/c1ccc(Br)cc1	CHX counter 37, Shiga inhibitor 100
COc1ccc(S(=O)(=O)N2CCOCC2)cc1NC(=O)c1cc2ccccc2o1	Pf growth 48h inconclusive, Pf growth 96h inconclusive (no result: CHX counter, Shiga inhibitor)
CCN(CC(=O)NC(C)(C)C)C(=O)c1ccccc1SCC(=O)NC1CCCCCCC1	Pf growth 48h 10.4µM, Pf growth 96h inconclusive (no result: HCV inhibitor)
Nc1nc(-c2nc3ccccc3[nH]2)cs1	CHX counter 33, Shiga inhibitor 70
Cc1cc(C(F)F)n2nc(C(=O)Nc3sc4c(c3C(N)=O)CCC4)nc2n1	HCV inhibitor inconclusive, Pf growth 48h inconclusive, Pf growth 96h 4.1µM
O=C(NCCCc1ccccc1)c1cc(COc2ccc(F)cc2Cl)on1	none
COc1ccc(CCNC(=O)CSc2nnc(CNC(=O)c3cc(OC)c(OC)c(OC)c3)o2)cc1OC	none
O=c1[nH]c(/C=C\c2cccc(Cl)c2)nc(O)c1[N+](=O)[O-]	Pf growth 48h inconclusive, Pf growth 96h inconclusive
CC(Nc1c([N+](=O)[O-])c(=O)oc2ccccc12)C(Cl)c1ccccc1 (configuration not stated)	none
CCC1C(=O)NCCN1C(=O)c1cccc(OC2CCN(S(=O)(=O)N(C)C)CC2)c1 (configuration not stated)	CHX counter 38
Nc1nc(NC(=O)c2ccco2)nn1-c1ccccc1	CHX counter 34.9, Shiga inhibitor 79.5
O=S(=O)(Nc1ccc(Cc2ccncc2)cc1)c1ccc(Cl)c(Cl)c1	HCV inhibitor 7.9µM, Pf growth 48h inconclusive, Pf growth 96h inconclusive
CCCCOc1ccc(C(=O)N(CC)CC(=O)NCc2cccs2)cc1	none
COCCN(C(=O)Cc1cccs1)C(C(=O)NCc1ccc(OC)cc1)c1ccc(C(C)C)cc1 (configuration not stated)	Pf growth 48h 2.1µM, Pf growth 96h 2.9µM
CC(C)[C@H](NC(N)=O)C(=O)Nc1ccc(OCc2ccccc2)cc1	none
COc1ccccc1CCC(=O)Nc1ccc2c(c1)CN(CCCn1cccn1)CC2	Pf growth 48h 8.28µM
C=C1c2ccccc2NC(=S)N1Cc1ccc2c(c1)OCO2	CHX counter 41.2, Shiga inhibitor 65.4
Cc1ccc(NCc2ccccc2)cc1	CHX counter 49, AMA1 RON2 block inconclusive, Shiga inhibitor 94
NC(=O)c1ccc(-n2nnnc2SCC(=O)NC2CCCCC2)cc1	Pf growth 96h 13.1µM
O=C(Nc1ccc(F)cc1)Nc1cccnc1	none
Cc1csc(N2CCc3ccccc32)n1	CHX counter 22.9
CC(C)C[C@H]1CN(CCCC[C@H]2CNC(=O)C(=O)N2CCc2ccccc2)C(=O)C(=O)N1Cc1ccccc1	none (no result: HCV inhibitor, Pf growth 48h, CHX counter, Shiga inhibitor, Pf growth 96h)
O=C(NCc1ccco1)c1ccc2sc([C@H]3C[C@H](O)[C@@H](CO)O3)nc2c1	none (no result: HCV inhibitor, Pf growth 48h, CHX counter, Shiga inhibitor, Pf growth 96h)
CC(Oc1cc2oc(=O)c3c(c2cc1Cl)CCC3)C(=O)NCCN1CCOCC1 (configuration not stated)	none
CN(C)S(=O)(=O)N1CCC(Oc2ccc(C(=O)NC3CCCCC3)cc2)CC1	Pf growth 48h inconclusive, Pf growth 96h 13µM
CCCC(=O)N/C(N)=N/c1nc(C)c2cc(C)ccc2n1	HCV inhibitor 6.31µM, Pf growth 48h 2.62µM, Pf growth 96h 2.62µM
CSCCC1NC2(C(=O)Nc3c(Cl)cccc32)[C@@H]2C(=O)N(C3CCCC3)C(=O)[C@H]12 (some centres not stated)	Pf growth 48h inconclusive, Pf growth 96h 10µM
